Source: PubChem BioAssay (University of Kansas High Throughput Screening Laboratory)
mHTT CaM bind = disrupts binding of mutant huntingtin to calmodulin; AlphaScreen His-mHTT/GST-CaM binding, luminescence; inhibition, % at 15 µM; 190,000 compounds, 3.6% hits;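 also: 0% = both proteins with DMSO and 100% = one protein alone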
Pf apPOL block = Pf-apPOL DNA polymerase inhibition; inhibition, % at 10 µM; Recombinant Pf-apPOL, molecular beacon fluorescence, 1.5 h; 210,000 compounds, 0.25% hits
Starred values were filed as active, the others as inactive; / = no result shown. Hits are enriched below; roughly 3.6% of the tested compounds scored in any of these assays. Rule as the data show it: active = inhibition above about 50%; inactive = the rest.

SMILES | mHTT CaM bind | Pf apPOL block
c1ccc(-c2noc(-c3ccco3)n2)nc1 | 4 | -12
Cc1ccc(-c2csc(=Nc3cccc(Cl)c3)n2CCO)cc1 | 93* | -4
N#Cc1c(Nc2ccc(F)cc2)sc2c(O)cc(=O)[nH]c12 | 51* | -3
O=C(Nc1ccc(Cl)c(Cl)c1)c1ccc(F)c(S(=O)(=O)NCCc2ccccc2)c1 | 71* | 5
O=S(=O)(O)c1cc(Br)ccc1I | / | -14
COc1ccc(/C=C2/SC(=Nc3ccccc3Cl)NC2=O)cc1 | 43 | -1
NC(=O)CNC(=O)C1CCCc2c1[nH]c1ccc(Cl)cc21 (stereo not drawn) | 10 | -7
COc1ccc(-c2cc(C(=O)N3CCCC3c3cc(C(C)C)no3)on2)cc1 (stereo not drawn) | 1 | -1
O=C(Nc1cc(Cl)ccc1O)c1cc2n(n1)C(C(F)(F)F)CC(c1ccc(Cl)cc1)N2 (stereo not drawn) | 89* | -3
CCC(C(=O)Nc1cccc(C)n1)c1ccccc1 (stereo not drawn) | -6 | -5
CC1=C(C#N)C(c2cccs2)C(C#N)=C(C)N1 | / | 26
COC(=O)CCN1C(=O)C(=Cc2ccc(O)c(OC)c2)SC1=S | 21 | -18
CC(C)(Oc1ccc(Cl)cc1)C(=O)Nc1ccncc1 | -3 | -2
O=S(=O)(O)c1ccc(-c2nnc(-c3ccccn3)nc2-c2ccc(S(=O)(=O)O)o2)o1 | 100* | /
O=[N+]([O-])c1cc(S(=O)(=O)Nc2ccc3oc4c(c3c2)CCCC4)ccc1Cl | 75* | -9
O=C(Nc1nc2c(s1)CCC2)C1CCCN1S(=O)(=O)c1ccc(F)cc1 (stereo not drawn) | 3 | 0
Cc1nc2c(C(=O)NCc3cccnc3)cnn2c(C)c1Cc1cccc(Br)c1 | 58* | -9
Cc1ccc(C)n1-c1ccc(C(=O)O)cc1O | 12 | -1
OC[C@@H]1[C@@H](c2ccccc2)C(c2ccccc2)=NN1c1ccccc1 | -21 | -4
Cc1ccccc1C1=N/C(=C\c2cc(Br)cs2)C(=O)O1 | 5 | 6
Brc1cccc(-c2cn3c(n2)-c2ccccc2C3)c1 | 47 | 1
O=C1Nc2cc(C(=O)N3CCN(c4cccc(Cl)c4)CC3)ccc2N2CCCCC12 (stereo not drawn) | 93* | 2
CCc1ccc(CNC(=O)C2c3ccccc3CC(=O)N2CCOC)cc1 (stereo not drawn) | 3 | -5
Cc1cc(C)c2nc(C)cc(Nc3ccc(OCc4ccccc4)cc3)c2c1 | 90* | 0
COc1ccc(S(=O)(=O)N=C2C=C(Br)C(=O)C(Br)=C2)cc1 | 46 | -1
SMILES | mHTT CaM bind | Pf apPOL block
CC(C)(C)c1csc(CN2CCN(CC(=O)NC3CCCCC3)CC2)n1 | 100* | -1
Cc1ccc(NC2=C(N3CCOCC3)C(=O)c3ccccc3C2=O)cc1 | 46 | 4
COCCN1CCC(N2CCCN(C(=O)Nc3ccc(C)c(C)c3)CC2)C1=O (stereo not drawn) | 9 | 2
COc1ccc(C)cc1NC(=O)C1c2ccccc2C(=O)N2CCc3ccccc3C12 (stereo not drawn) | 42 | 11
Cc1cccc(C(=O)Sc2n[nH]c(=O)[nH]c2=O)c1 | 70* | -12
Cc1cccc(N2CCN(C(=O)c3cccc([N+](=O)[O-])c3C)CC2)c1C | -1 | -4
COc1cccc(N2CCN3c4ccccc4CC(C(=O)NC(C)C)C3C2)c1 (stereo not drawn) | 32 | -2
O=C(CN1C(=O)C(c2ccccc2)=NC12CCCC2)Nc1ccc(F)c(F)c1 | 5 | -10
Cc1ccc(S(=O)(=O)Nc2ccc(Cl)cc2)cc1[N+](=O)[O-] | 9 | -1
COc1ccc(CNc2ccc3c(c2)CCC3)cc1 | 68* | 4
CCN1CCN(CCCNC(=O)c2cc3cn(C4CCCC4)cc3s2)CC1 | 21 | -4
COCC(C)(O)CNC(=O)C1CCCC1 (stereo not drawn) | -2 | 1
COc1cccc(Nc2nc(-c3ccccc3)cs2)c1 | 62* | 1
CC(C)(C)N=C1Nc2ncccc2NC12CCCN(C(=O)c1cc(-c3cccs3)[nH]n1)C2 (stereo not drawn) | 10 | -3
CC(=NCCN1CCOCC1)c1c(C(F)(F)F)[nH]n(-c2nc3ccccc3s2)c1=O | 2 | -1
CCC(=O)N1CCN(c2cc(Oc3ccc(Cl)cc3F)ncn2)CC1 | 1 | -14
Cc1ccc(-n2c(C)ccc2C)c([N+](=O)[O-])c1 | 67* | -2
COc1ccc(CCNC(=O)c2ccccc2N=Cc2ccc(N(C)C)cc2)cc1OC | / | 6
Cc1ccc(CN2CCC3(CC2)N=C(c2ccccc2)C(=O)N3)cc1 | 54* | -7
CCC(C)NC(=O)N1CCC2(CC1)Nc1cc(F)ccc1-n1cccc12 (stereo not drawn) | 37 | -3
CC(C)(C)n1nc2c(c1NC(=O)C(=O)NCc1c(F)cccc1F)CSC2 | 60* | -1
COc1nccnc1N1CCC(NS(=O)(=O)c2cccc(F)c2)C1 (stereo not drawn) | 2 | -4
Cc1cccc(C=C2Oc3c(ccc(O)c3CN3CCOCC3)C2=O)c1 | 28 | -16
